HCMV antiviral = qHTS Assay for inhibitors of the human cytomegalovirus (HCMV); HFF cells, HCMV-luciferase reporter, 72 h; active compounds read low; AID 1259415, 2018; 410,000 tested, 4.5% active; activity change, negative = inhibition, % at 57.5 µM; in the data active = activity change below about -60%; inconclusive = no clear call, values can overlap the other calls; inactive = above about -39%
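HFF cells seeded 16 h at 37C, treated with compounds, infected with luciferase-reporter HCMV at MOI 1 PFU/cell; luciferase read at 72 h post infection, normalized to buffer-only and Salinomycin controls.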
FMDV antiviral = High Throughput Screening for Foot and Mouth Disease Virus Antivirals; Potency, µM (titrated, usually from 57.9 µM), for inactives: at the highest dose activity change, negative = inhibition, hits mostly inhibitors; AID 1159524, 2015; 410,000 tested, 1.2% active; FMDV antiviral cell-based qHTS; calls by dose curve; tested in HEK293T cells; note: read-out not given here; potency is the fitted concentration of half-maximal effect; nearly all actives have a fitted effect of over 45% in size
MARV entry inh = qHTS for inhibitors of binding or entry into cells for Marburg Virus | Marburg virus pseudotyped entry inhibition, cell reporter | Potency, µM (highest dose often 37.8 µM), without a hit: at the highest dose activity change, negative = inhibition, most hits filed as inhibitors | 300,000 tested, 1.8% active | AID 540276, 2011; calls by dose curve; tested in HEK293 cells; note: potency is the fitted concentration of half-maximal effect
FBPA Giardia inh = qHTS Assay for Inhibitors of Fructose-1,6-bisphosphate Aldolase from Giardia Lamblia | A8B2U2 | purified Giardia FBPA | Potency, µM (highest dose often 59.6 µM), for the others: top-dose activity, negative = inhibition, hits mostly inhibitors | 290,000 tested, 0.71% active; note: potency is the fitted concentration of half-maximal effect; nearly all actives have a fitted effect of over 55% in size
Target sequence (A8B2U2 whole entry, looked up): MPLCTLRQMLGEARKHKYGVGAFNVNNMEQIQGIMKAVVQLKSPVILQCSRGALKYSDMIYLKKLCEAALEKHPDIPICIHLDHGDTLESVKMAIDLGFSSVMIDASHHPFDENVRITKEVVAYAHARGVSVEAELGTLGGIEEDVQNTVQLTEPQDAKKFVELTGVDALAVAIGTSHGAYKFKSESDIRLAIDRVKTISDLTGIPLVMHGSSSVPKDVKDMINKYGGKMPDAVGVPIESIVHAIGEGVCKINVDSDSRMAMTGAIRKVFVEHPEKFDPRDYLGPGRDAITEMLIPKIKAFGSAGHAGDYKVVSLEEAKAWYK
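Giardia FBPA (40 nM reagent) was preincubated 10 min at RT with compound (up to 57.5 uM final), then substrate plus GAPDH/TPI/NAD/arsenate coupling system with diaphorase/resazurin was added; resorufin fluorescence (525/598 nm) was read after 20 min.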
Lassa entry inh = qHTS for Inhibitors of binding or entry into cells for Lassa Virus; Potency, µM (top dose mostly 37.9 µM), inactives show top-dose activity change, negative = inhibition, hits mostly inhibitors; Lassa virus pseudotype entry inhibition, cell reporter; 300,000 tested, 1.2% active; AID 540256, 2011; calls by dose curve; tested in HEK293 cells; note: potency is the fitted concentration of half-maximal effect; nearly all actives have a fitted effect of over 50% in size
HCV inhibitor = qHTS Assay for Inhibitors of Hepatitis C Virus (HCV) | Huh7.5.1 HCVcc-Cre infection, luciferase reporter, 44 h | Potency, µM (titrated, usually from 41.8 µM), inactives show at the top dose activity change, negative = inhibition, actives largely listed as inhibitors | 340,000 tested, 3.4% active | AID 651820, 2012; note: potency is the fitted concentration of half-maximal effect
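Luciferase read-out (15 sec integration) after a 15 min room-temperature substrate step quantifies HCVcc-Cre infection. Cells, 1,000 per well, had compound added 4 h post-plating, then virus at ~0.5 moi, and were cultured 44 h.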
Starred values were filed as active, the others as inactive; u = inconclusive; x = no result given; + = active, no number; ! = not active in a repeat; [ ] = dose if it differs, or a comment. In the library only some 8.3% were active in any assay of this set; here they are far more common. Unless noted, calls come from the whole dose curve; as a rule, active = well fitted curve in the direction sought with a large enough effect; inconclusive = small, poorly fitted or top-dose-only effect, or another doubt; inactive = no such curve, though single readings can be large; an effect the other way counts as inactive or inconclusive. % is set by controls: 0 for no effect and ±100 for the full control effect.

SMILES	HCMV antiviral	FMDV antiviral	MARV entry inh	FBPA Giardia inh	Lassa entry inh	HCV inhibitor
COc1ccccc1C1CCN(c2cc(O)ccc2[N+](=O)[O-])CC1	-72*	u	u	-5%	u	-12%
CC(=O)N1c2ccc(S(=O)(=O)N3CCCC(C(=O)Nc4ccc(C)cc4)C3)cc2CC1C (stereo not drawn)	-33	x	x	x	x	x
CCC(=O)Nc1ccc(S(=O)(=O)N2CCOCC2)cc1	30	x	23%	0%	6%	18%
CCC(=O)Nc1sc(Cc2ccc3c(c2)OCO3)c(C)c1C(N)=O	-12	-12%	x	-10%	x	-19%
COc1cccc(Nc2nnc(SCC(=O)Nc3sccc3C(N)=O)s2)c1	u	16µM*	x	-12%	x	u
CC(C)(C)OC(=O)/C=C/[C@@H]1Cc2cc(C(F)(F)F)ccc2N1	14	x	x	x	x	x
CN1/C(=C\C=[N+](C)c2ccccc2)C(C)(C)c2ccccc21	-95*	x	u	-1%	4.6µM*	11µM*
COc1ccc(Nc2cc3[nH]c(-c4cccc(C(F)(F)F)c4)cc3cn2)cc1	-26	x	x	x	x	x
CCSc1nc2ccc(OC)cc2cc1C#N	46	0%	u	-1%	13%	10µM*
CCOC(=O)C1CSCCS(=O)(=O)N1Cc1cccc(Cl)c1 (stereo not drawn)	14	x	x	x	x	x
Cc1ccc(Cl)cc1NC(=O)C(C)n1nnc2sc3c(c2c1=O)CCCC3 (stereo not drawn)	-8	0%	u	x	0%[46.1 µM]	x
COC(=O)c1cc(=O)n(-c2ccccc2)c(=Nc2ccccc2)s1	-35	13µM*	1%	1%	-1%	u
O=C(Nc1ccc2nc(-c3ccco3)c(-c3ccco3)nc2c1)N1CCCCCC1	x	-12%	-17%	u	-10%	2.8µM*
Cc1ccc2scc(N3CCCCC3)c(=O)c2c1	52	-40%	x	x	7%[46.1 µM]	x
Cc1ccc(/C([O-])=C(/C(=S)NCc2ccc3c(c2)OCO3)[n+]2ccc(N(C)C)cc2)c(C)c1	-70*	-13%	-3%[14.2 µM]	-3%	u	6%
O=C(Nc1cccnc1)c1cc(-c2ccc(Br)cc2)nc2ccccc12	40	-5%	u	-6%	u	3.2µM*
CCN(Cc1ccccc1)C(c1ccc(C)cc1)c1nnnn1C(C)(C)CC (stereo not drawn)	-23	u	u	4%	u	10µM*
COc1cc(Cn2c3ccc(NC(=O)NCCc4ccccc4)cc3c(=O)n2C)ccc1F	-68*	14%	x	x	x	x
Cc1ccc2c(c1)-c1c(cnc3cc(-c4ccc(F)cc4)nn13)CO2	-5	-7%	1%[46.1 µM]	x	22%[46.1 µM]	x
CCOc1ccc(NC(=O)CSc2nc3ccsc3c(=O)n2CCCCCC(=O)O)cc1	+!	-1%	x	x	-24%[46.1 µM]	x
O=C(N/N=C/c1ccccn1)c1sc2ccccc2c1Cl	-5	11%	x	5µM*	x	15%
COc1ccc(CC(=O)NNC(=S)Nc2ccccc2)cc1Cl	-70*	-5%	-3%	8%	9%	20%
N#Cc1ccccc1CN1CCN(c2ncc(C(=O)NCc3ccco3)s2)C1=O	-24	x	x	x	x	x
O=C1/C(=C/c2cccs2)SC(=S)N1CCCC(=O)N(CCO)c1ccccc1	-98*	-20%	4%[46.1 µM]	6%	u	9%
Cc1cccc(C)c1NC(=O)C(C(C)C)N1C(=O)C(=O)c2ccccc21 (stereo not drawn)	33	x	x	x	x	x
SMILES	HCMV antiviral	FMDV antiviral	MARV entry inh	FBPA Giardia inh	Lassa entry inh	HCV inhibitor
CCN(CC)c1nc(Nc2ccccc2)nc(Oc2ccc(C(=O)OC)cc2)n1	23	u	u	-7%	2%	u
O=S(=O)(Nc1cc(O)cc2cccnc12)c1ccc(Cl)s1	x	x	x	3.2µM*	x	x
CCc1c(C)nc2ncnn2c1N1CCC(C(=O)N2CCN(c3ccc(F)cc3)CC2)CC1	-88*	u	-14%	1%	4%	u
CCCc1c(NC(=O)Nc2ccc(F)cc2)cnn1-c1ccc(Cl)cc1	-81*	u	u	-4%	5µM*	15%
O=C1NCCOC(=O)[C@H](Cc2ccc(F)cc2)C/C=C\C[C@@H]1CC(=O)N(CCO)Cc1ccccc1	-37	u	x	x	x	11µM*
CCc1cc(-c2cnnn2CCc2c[nH]c3ccccc23)ccc1-c1cn(CC(C)C)nn1	-19	-23%	x	x	7.9µM*	x
Cc1ccc(NC(=O)c2c(C)nn(-c3ccccc3)c2-n2cccc2)c(Cl)c1	-10	-17%	21%[46.1 µM]	x	-20%[46.1 µM]	x
C[C@]12CCCCC3=CC(=O)C=C[C@@]31OC(=O)CC2	-17	x	x	x	x	x
O=C(c1cccc(S(=O)(=O)N2CCCCC2)c1)N1CCc2ccccc21	-72*	4%	u	24%	6%	u
Cc1cc(C(=O)CSc2nc3ccc(Cl)cc3[nH]2)c(C)n1CC1CCCO1 (stereo not drawn)	-66*	14µM*	13µM*	-9%	u	8.9µM*
CCCCC(=O)NC(c1cccc([N+](=O)[O-])c1)c1c(OC(C)=O)ccc2ccccc12 (stereo not drawn)	u	u	-9%	-8%	-5%	u
COc1ccc(CN2C(=O)[C@@H]3Cc4c([nH]c5ccccc45)C(C)(C)N3C2=O)cc1	-31	0%	x	x	x	x
COC(=O)[C@H](C)N1CC=CCOc2c(Cl)cc(Cl)cc2[S+]1(=O)[O-]	x	x	x	x	-4%[46.1 µM]	x
COc1cccc(CN2C(=O)[C@H]3Cc4c([nH]c5ccccc45)C(C)(C)N3C2=O)c1	-19	35µM*	x	x	x	x
COc1ccc2c(c1)OC(C)CN(CCNC(=O)c1csc(-c3cccs3)n1)C2 (stereo not drawn)	x	-3%	x	x	x	x
CN(Cc1ccco1)c1nc(-c2cccnc2)nc2ccccc12	x	-7%	x	-5%	x	x
C1=CC2=NC34CCCCC3CC3=C(CCCC3)N4C2=CC1=NC1CCCCC1 (stereo not drawn)	x	28µM*	x	x	x	u
CSc1nc2sc3c(c2c(=O)n1C)CCCC3	-9	x	12%	2%	2%	11µM*
Cc1ccc(C(=O)Nc2sc(C)c(-c3ccccc3)c2C(N)=O)cc1[N+](=O)[O-]	u	1.8µM*	u	8%	u	-26%
[N-]=[N+]=NC1C[C@H](n2ccc(=O)[nH]c2=O)O[C@@H]1CO (stereo partly drawn)	-66*	-19%	-3%	8%	-10%	3%[8.37 µM]
